Measured values as given in the supplement of paper PMC3334620.
Over roughly 33,000 sequences, “E-score (-0.5 to 0.5)” has its median near -0.04; the highest 2% begin near 0.36. Shown is part of a subset that was picked to be rich in the highest values.

Target: T1, Hmlalpha2 (UniProt P0CY09)
T1 sequence: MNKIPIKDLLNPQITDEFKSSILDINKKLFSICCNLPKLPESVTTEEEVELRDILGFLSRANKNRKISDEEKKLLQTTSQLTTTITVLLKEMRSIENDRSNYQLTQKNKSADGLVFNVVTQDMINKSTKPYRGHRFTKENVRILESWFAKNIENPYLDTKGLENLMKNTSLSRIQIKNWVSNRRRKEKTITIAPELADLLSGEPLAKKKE
Assay: PBM E-score (8-mer binding enrichment) (E-score (-0.5 to 0.5)); higher = stronger / more preferred TF binding
Details: protein concentration: 200 nM; construct: GST-full length
Protocol: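 Universal 'all 10-mer' protein binding microarrays (Agilent AMADID 015681) probed with GST-tagged S. cerevisiae TFs (full-length or DBD) made by in vitro transcription/translation (PURExpress), about 100-200 nM. Bound TF was detected with fluorescent anti-GST. Each ungapped 8-mer (which stands for itself and its reverse complement) is scored by the PBM enrichment score (E-score), a modified Wilcoxon-Mann-Whitney statistic from -0.5 to +0.5, computed with the Universal PBM Analysis Suite. Scale: above 0.35 generally sequence-specific binding.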

Sequence | PBM E-score
TATCTACA | 0.371
CACTACAG | 0.126
ATAACATA | 0.437
CGGTTACG | 0.0305
AAGAACCG | 0.117
ATGTAATA | 0.48
ACGTGTTC | 0.211
ATATACAA | 0.343
GCGATTAC | 0.275
CATGTCGA | 0.386
GTCGCCAC | -0.316
GCCAGGAC | -0.269
CGTACCTA | -0.0874
CTTGATCC | -0.142
AGTTATAA | 0.172
CAAAGGTC | -0.233
TCGTTTAA | 0.293
AAACATAG | 0.291
ACGTAATA | 0.431
CGCTTGCA | -0.0244
ATCCTGCA | -0.0119
TCACCTGA | -0.136
TCGGAGCA | -0.279
GGGTTACA | 0.218
CCATAACA | 0.333

Sequence | PBM E-score
TGACATAA | 0.319
CCATGCTA | 0.0439
ATGTCAAG | 0.305
CTACACAG | 0.421
TCTCTGAA | -0.162
TAATACAA | 0.375
CGTCCTTC | -0.152
GAAGATAA | 0.242
TACGCTGA | 0.122
GGCCTACC | -0.247
ACAAGTAC | 0.165
GCATTAGA | 0.0569
AATCAACC | -0.103
TATTTAGA | 0.28
ATACAACA | 0.355
CTGTGTTA | 0.398
GCCGAGCC | -0.127
GCCTATGA | -0.147
CACACGTA | 0.271
AAAATCGT | 0.0614
AACCTCAA | 0.0617
AATCGTGA | -0.00694
ACCACGAC | -0.0364
ACATTGCG | 0.249
AATATGCT | 0.0361

Sequence | PBM E-score
AAGCGTGT | 0.371
CGACACGC | 0.243
AATACGCT | 0.234
AACATACA | 0.368
TAATTCGA | 0.121
CCAGGAGG | -0.191
AAGCGTGA | -0.0159
GGCTTGAC | -0.093
ATGAGGCC | -0.277
TACTGTCA | -0.0966
GACCCAGA | -0.168
ACAGTAGC | -0.0946
ACTTTGCC | -0.0921
ACGTAAAA | 0.388
CACATGGC | 0.0319
CTTGTGTA | 0.41
GGGAGAGA | -0.33
CAAGGGTC | -0.199
ATTACGCG | 0.467
CTTTTCAC | 0.0898
CGCGTATC | 0.219
GCTTTGAC | 0.074
CTTTACGC | 0.42
GGTTTATA | 0.101
ACATGGGT | 0.382

Sequence | PBM E-score
GAATTATA | 0.113
ATGGAGAG | -0.115
AATCATGA | 0.0793
CAATGTAG | 0.172
AAGTTAAT | 0.187
CGGAACCC | -0.13
CGGTGGAG | -0.362
AAGTGCTG | 0.107
AATCTGAA | 0.102
GGCGTATA | 0.106
ACAGCCGG | -0.073
CCATGTCA | 0.333
CATTAACC | 0.128
AACATGAC | 0.425
ATGTGTTA | 0.429
AACCATGT | 0.368
AAGTACAG | 0.0583
GAACTCTA | 0.123
ACGTAACG | 0.161
ATGCTGTA | 0.136
ACATGGTC | 0.308
ATTGTATA | 0.171
GTAAGTAC | 0.234
CATTACAA | 0.411
AAAGAGCT | -0.0941

Sequence | PBM E-score
CGAATACA | 0.39
AGAGGCCT | -0.263
AATCCTTG | 0.103
GTAATACA | 0.397
ATGTAGAG | 0.376
CACGTTAA | 0.376
ACATGAGT | 0.364
CCCGATAC | -0.0785
ATACATGA | 0.465
AACTGCAC | 0.0702
CGAATACG | 0.259
GATGTATA | 0.237
ACCATCGT | -0.151
AGACACGC | 0.147
CGGGTAAA | 0.234
TGCTCTAA | -0.134
ATTGTTGG | 0.151
GCCTGTCA | -0.0584
GTACGCAA | 0.155
AATTGACA | 0.275
ATATAACC | -0.0903
AGGCATTC | -0.265
GTTTAATA | 0.218
ACACGGCT | 0.32
CAATATAC | 0.131

Sequence | PBM E-score
CACATGCA | 0.234
ACTTTACA | 0.429
AACCATGA | 0.149
CGTAATTC | 0.321
CATTTACG | 0.303
TGTAATAA | 0.45
CGATTACA | 0.461
ATTCTACA | 0.371
AGTGCATA | 0.1
AAAACATT | 0.242
GAACTACA | 0.197
ACCCTTGC | -0.209
AAGCTACA | 0.158
AATACATG | 0.482
AAACCTCT | -0.08
TATACAGA | 0.251
ACGACCCC | -0.127
GCTTGTTA | 0.286
AACCCGAT | 0.0593
AATCGGTC | -0.081
GACATACA | 0.315
GATCAACA | 0.341
GTATACAA | 0.291
ACTTGTAG | 0.0979
AACACATA | 0.39

Sequence | PBM E-score
CTTGTGAA | 0.182
ATGTGCTA | 0.0958
TGTGGGAA | 0.00853
AAACATAT | 0.311
TAGTCGCA | -0.085
GACCGTCC | -0.302
CACACGTC | 0.166
CTTGTATC | 0.264
AATGTACA | 0.366
CGGAGGCC | -0.334
AACCTCTC | -0.275
ACACACGC | 0.288
CCACGGTC | -0.326
AAACACCA | -0.0494
AGTGTAAT | 0.357
TACTCTCA | 0.103
ACTCTACT | 0.0373
ATACGGTG | -0.0688
ATAACAAG | 0.352
TGGTCCAA | -0.192
ATCATAAG | -0.00054
CCTGTGTA | 0.43
